Experimental data as given in PubChem BioAssay (NCATS).
Records with an inconclusive call do not appear. Entries that show only a call come without a potency. Activity calls are given as the source filed them. The call rests on the fitted dose curve; in most records, active means well fitted curve in the direction sought with a large enough effect; inconclusive means small, poorly fitted or top-dose-only effect, or another doubt; inactive means no such curve, though single readings can be large; an effect the other way counts as inactive or inconclusive.

Tests used:
[1] = molecular target: Glutathione peroxidase 1 (Homo sapiens) (UniProt P07203); experiment: Primary qHTS Assay for Inhibitors of Recombinant Selenoprotein Glutathione Peroxidase 1 (GPX1) (AID 1845191); further: nearly all actives have a fitted effect of over 65% in size
Glutathione peroxidase 1 (Homo sapiens), sequence (P07203 whole entry, looked up): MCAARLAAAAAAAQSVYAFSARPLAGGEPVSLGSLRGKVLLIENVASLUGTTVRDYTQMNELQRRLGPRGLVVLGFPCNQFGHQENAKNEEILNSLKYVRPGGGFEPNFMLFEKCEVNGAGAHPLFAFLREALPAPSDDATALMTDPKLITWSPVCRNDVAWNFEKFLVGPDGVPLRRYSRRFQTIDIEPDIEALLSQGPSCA
Outline: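 Recombinant GPX1 (10 nM final) was preincubated with compound for 30 min at room temperature, then reacted with 1 mM GSH, 0.5 mM CHP, 0.5 mM NADPH and 100 nM glutathione reductase; NADPH fluorescence (340/450 nm) was read at 0 and 15 min.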

[2] = molecular target: Phospholipid hydroperoxide glutathione peroxidase GPX4 (Homo sapiens) (UniProt P36969); experiment: Primary qHTS Assay for Inhibitors of Recombinant Selenoprotein Glutathione Peroxidase 4 (GPX4) (AID 1845192); further: nearly all actives have a fitted effect of over 65% in size; further: potency means the concentration at half of the fitted maximal effect
Phospholipid hydroperoxide glutathione peroxidase GPX4 (Homo sapiens), sequence (P36969 whole entry, looked up): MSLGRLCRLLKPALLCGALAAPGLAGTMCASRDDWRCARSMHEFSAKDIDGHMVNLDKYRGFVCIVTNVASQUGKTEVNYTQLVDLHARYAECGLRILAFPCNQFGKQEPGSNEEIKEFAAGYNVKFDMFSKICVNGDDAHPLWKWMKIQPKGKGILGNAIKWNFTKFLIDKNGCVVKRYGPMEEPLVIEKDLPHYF
Outline: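 GR-coupled readout: 100 nM GR, 1 mM GSH, 0.5 mM NADPH; NADPH fluorescence (ex 340/em 450 nm) read at t=0 and after 15 min RT. GPX4 200 nM, preincubated 30 min with compound; substrate 0.5 mM CHP.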

[3] = molecular target: Luciferin 4-monooxygenase (Photinus pyralis) (UniProt P08659); experiment: Primary firefly luciferase (FLuc) qHTS assay for identification of artifact compounds. (AID 1845220); further: nearly all actives have a fitted effect of over 60% in size; further: potency means the concentration at half of the fitted maximal effect
Outline: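 qHTS, 15 min compound preincubation with substrate (10 uM luciferin, 10 uM ATP) at RT, then 10 nM FLuc; 5 min; luminescence; % inhibition vs no-enzyme/DMSO controls, 4-parameter Hill fit.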

[4] = Primary fluorescence-based thiol-reactive (MSTI) qHTS assay for identification of artifact compounds. (AID 1845221); further: nearly all actives have a fitted effect of over 65% in size; further: potency means the concentration at half of the fitted maximal effect
Outline: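 A multi-concentration qHTS design tested compounds against 4 uM MSTI, pH 7.4 phosphate-buffered saline. Plates were protected from light for 1 h at room temperature before imaging fluorescence.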

[5] = system: Nanoluciferase (engineered Oplophorus gracilirostris luciferase); experiment: Primary Nanoluciferase (NLuc) qHTS assay for identification of artifact compounds. (AID 1845222); further: potency means the concentration at half of the fitted maximal effect
Outline: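 Luminescence read-out of secreted NLuc in S16 cell conditioned medium (1:55); compounds tested with 15 min RT preincubation, then Nano-Glo substrate 1:100, 5 min. % inhibition vs no-enzyme and DMSO controls, 4-parameter Hill fit.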

CC(=O)SC[C@@H](C)C(=O)N1CCC[C@H]1C(=O)N[C@@H](Cc1ccccc1)C(=O)O
Potency [1]: inactive
Potency [2]: inactive

COC(=O)C1=C(C)NC(C)=C(C(=O)OCCN2CCN(C(c3ccccc3)c3ccccc3)CC2)C1c1cccc([N+](=O)[O-])c1 (centres undefined)
Potency [1]: inactive
Potency [2]: inactive

CC(C)c1ccc(Cn2ccc3c4c(N)nc(NC5CC5)nc4ccc32)cc1
Potency [1]: inactive
Potency [2]: 18 µM (active)

COc1cccc(-c2ccc(NC(=O)C3=C(C(=O)O)CCC3)c(F)c2)c1
Potency [1]: inactive
Potency [2]: inactive
Potency [3]: 5.36 µM (active)
Potency [4]: inactive
Potency [5]: 12 µM (active)

COc1ccc(CC2c3cc(OC)c(OC)cc3CC[N+]2(C)CCC(=O)OCCCCCOC(=O)CC[N+]2(C)CCc3cc(OC)c(OC)cc3C2Cc2ccc(OC)c(OC)c2)cc1OC (centres undefined)
Potency [1]: inactive
Potency [2]: inactive

O=C(O)CCCc1c[nH]c2ccccc12
Potency [1]: inactive
Potency [2]: inactive
Potency [3]: inactive
Potency [4]: inactive
Potency [5]: inactive

Cn1c2cc(S(C)=O)sc2c2cnn(Cc3cccc(N)c3)c(=O)c21 (centres undefined)
Potency [1]: inactive
Potency [2]: inactive

CN1CCN(c2ccc3nc(-c4c(N)c5c(F)cccc5[nH]c4=O)[nH]c3c2)CC1
Potency [1]: inactive
Potency [2]: inactive

C[C@@H]1COC(Nc2ccc3ncnc(Nc4ccc(OCc5nccs5)c(Cl)c4)c3c2)=N1
Potency [1]: inactive
Potency [2]: inactive
Potency [3]: 19 µM (active)
Potency [4]: inactive

CNC(=O)c1ccccc1Nc1nc(Nc2ccc(N3CCOCC3)cc2OC)ncc1Cl
Potency [1]: inactive
Potency [2]: inactive
Potency [3]: inactive
Potency [4]: 1.89 µM (active)
Potency [5]: inactive

CN(c1ncccc1CNc1nc(Nc2ccc3c(c2)CC(=O)N3)ncc1C(F)(F)F)S(C)(=O)=O
Potency [1]: inactive
Potency [2]: inactive

CN1c2cc(O)c(N=NC(N)=O)cc2CC1S(=O)(=O)O (centres undefined)
Potency [1]: inactive
Potency [2]: inactive

CN1CCN(c2cc(C(=O)Nc3ccc4c(c3)-c3c(c(C(N)=O)nn3-c3ccc(F)cc3)CC4)c(Cl)cn2)CC1
Potency [1]: inactive
Potency [2]: inactive

NC(=O)c1c(OCc2c(F)cc(Br)cc2F)nsc1NC(=O)NCCCCN1CCCC1
Potency [1]: inactive
Potency [2]: inactive
Potency [3]: inactive
Potency [4]: inactive
Potency [5]: inactive

CC[C@H](CO)Nc1nc(NCc2ccccc2)c2ncn(C(C)C)c2n1
Potency [1]: inactive
Potency [2]: inactive

COc1cc2c(Nc3ccc(NC(=O)c4ccccc4)cc3)ncnc2cc1OCCCN1CCOCC1
Potency [1]: inactive
Potency [2]: inactive
Potency [3]: inactive
Potency [4]: inactive

COc1cc(C)c(Sc2cnc(NC(=O)c3ccc(CNC(C)C(C)C)cc3)s2)cc1C(=O)N1CCN(C(C)=O)CC1 (centres undefined)
Potency [1]: inactive
Potency [2]: inactive
Potency [3]: inactive
Potency [4]: inactive

Cc1cc(Nc2ncnc3ccc(-c4ccc(CNCCS(C)(=O)=O)o4)cc23)ccc1Oc1ccn2ncnc2c1
Potency [1]: inactive
Potency [2]: inactive
Potency [3]: inactive
Potency [4]: inactive

Cc1nc2cnc3ccc(C#Cc4cccnc4)cc3c2n1-c1ccc(C(C)(C)C#N)cc1
Potency [1]: inactive
Potency [2]: inactive

COc1cc2ncn(-c3cc(OCc4ccccc4C(F)(F)F)c(C(N)=O)s3)c2cc1OC
Potency [1]: inactive
Potency [2]: inactive

CCN1CCN(Cc2ccc(-c3cc4c(N[C@H](C)c5ccccc5)ncnc4[nH]3)cc2)CC1
Potency [1]: inactive
Potency [2]: 22.7 µM (active)

CC(=O)OCCN1C(=O)c2c(C)nc3ccc(S(=O)(=O)N4CCOCC4)cc3c2C1=O
Potency [1]: inactive
Potency [2]: inactive

CNC(=O)c1cc(Oc2ccc(NC(=O)Nc3cc(C(C)(C)C)nn3-c3ccc4ncccc4c3)c(F)c2)ccn1
Potency [1]: inactive
Potency [2]: inactive
Potency [3]: inactive
Potency [4]: inactive
Potency [5]: inactive

N#CCNC(=O)c1ccc(-c2ccnc(Nc3ccc(N4CCOCC4)cc3)n2)cc1
Potency [1]: inactive
Potency [2]: inactive
Potency [3]: inactive
Potency [4]: 1.5 µM (active)
Potency [5]: inactive

COc1ccc(OC)c(-c2nnc3ccc(-c4ccc(OC)c(O[C@@H]5CCOC5)c4)nn23)c1
Potency [1]: inactive
Potency [2]: inactive
Potency [3]: inactive
Potency [4]: inactive
Potency [5]: inactive

COc1ccc(C(=O)CC2(O)C(=O)Nc3c(Cl)ccc(Cl)c32)cc1 (centres undefined)
Potency [1]: inactive
Potency [2]: inactive
Potency [3]: inactive
Potency [4]: inactive
Potency [5]: inactive

Cn1cc(-c2ccncc2)c(-c2ccc(OCc3ccc4ccccc4n3)cc2)n1
Potency [1]: inactive
Potency [2]: inactive
Potency [3]: inactive
Potency [4]: inactive
Potency [5]: inactive

Cc1ccc2nc(NC(=O)CSc3nc4c(c(=O)n3-c3ccccc3)SCC4)sc2c1
Potency [1]: inactive
Potency [2]: inactive
Potency [3]: inactive
Potency [4]: inactive
Potency [5]: inactive

CC[C@@H]1C(=O)N(C)c2cnc(Nc3ccc(C(=O)NC4CCC(N5CCN(CC6CC6)CC5)CC4)cc3OC)nc2N1C(C)C (some centres undefined)
Potency [1]: inactive
Potency [2]: inactive
Potency [3]: inactive
Potency [4]: inactive
Potency [5]: inactive

O=C(Nc1cn[nH]c1-c1nc2ccc(CN3CCOCC3)cc2[nH]1)NC1CC1
Potency [1]: inactive
Potency [2]: inactive
Potency [3]: inactive
Potency [4]: inactive
Potency [5]: inactive

Cc1cn2c(-c3cn[nH]c3)cnc2c(Nc2ccc(C(=O)N3CCNCC3)cc2F)n1
Potency [1]: inactive
Potency [2]: inactive
Potency [3]: inactive
Potency [4]: inactive
Potency [5]: inactive

Clc1cccc(-c2nnnn2Cc2cccnc2)c1Cl
Potency [1]: inactive
Potency [2]: inactive
Potency [3]: inactive
Potency [4]: inactive
Potency [5]: inactive

CNc1nccc(-c2cccnc2Oc2cc(C(=O)Nc3cccc(C(F)(F)F)c3)ccc2C)n1
Potency [1]: inactive
Potency [2]: inactive
Potency [3]: inactive
Potency [4]: inactive
Potency [5]: inactive

CCNC(=O)Nc1ccc2ncc(Nc3ccc(C)cc3)nc2n1
Potency [1]: inactive
Potency [2]: inactive
Potency [3]: inactive
Potency [4]: inactive
Potency [5]: inactive

Cc1[nH]nc2ccc(-c3cncc(OC[C@@H](N)Cc4ccccc4)c3)cc12
Potency [1]: inactive
Potency [2]: inactive
Potency [3]: inactive
Potency [4]: inactive
Potency [5]: inactive

CN(C)CC(C)(C)CNc1nn2c(-c3ccccc3)nnc2cc1C1CCC1
Potency [1]: inactive
Potency [2]: inactive
Potency [3]: inactive
Potency [4]: inactive
Potency [5]: inactive
